Here are results for 105 compounds from PubChem BioAssay AID540256 (National Center for Advancing Translational Sciences (NCATS), 2011).

Among all 300,000 compounds or so, about 3,700 (1.2%) were called active. Entries that show only a call come without a potency. Roughly 20% stayed inconclusive and do not appear here. This is one part of a sample in which actives are shown more often than they occur. Calls come from the whole dose curve; tested in HEK293 cells.
Potency is the fitted concentration of half-maximal effect.

The test is described as follows: qHTS for Inhibitors of binding or entry into cells for Lassa Virus. Note: nearly all actives have a fitted effect of over 50% in size. Particulars: Lassa virus pseudotype entry inhibition, cell reporter; series mostly up to 37.9 µM. (In general: qHTS replaces the single test concentration by a dilution series.)
Turning to `O=C(CCl)Nc1cccc(CP(=O)(c2ccccc2)c2ccccc2)c1`, the Potency is 7.94 µM (active).

As for `CCOc1cc(C(C(=O)NCC2CCCO2)N(C(=O)Cn2nnc3ccccc32)c2cccc(OC)c2)ccc1O` (stereo not given), the Potency result is “inactive”.

For the compound `C/C(=N\NC(=O)Cc1ccc(F)cc1)c1ccc(F)cc1`, the Potency result is “inactive”.

As to `O=C1NCC(Nc2ccccc2)C(=O)N1` (stereo not given), the Potency result was “inactive”.

With `COc1ccc(/C=C(\NC(=O)c2ccc(OCC(C)C)cc2)C(=O)OCc2ccco2)cc1`, the Potency was 12.6 µM (active).

For the compound `CCc1cccc(CC)c1NC(=S)NCc1ccc2[nH]c(C)cc2c1`, the Potency was 18.4 µM (active).

On to `c1ccc(CCc2ccccn2)cc1`, for which the Potency result was “inactive”.

On to `C=CCNC(=O)C1CC2c3ccccc3C1c1ccccc12` (stereo not given), for which the Potency result is “inactive”.

Take `CCOc1ccc(NC(=O)CSc2nncn2C)cc1`: the Potency result is “inactive”.

With `O=C(COC(=O)c1ccc(F)cc1)Nc1nc2ccc([N+](=O)[O-])cc2s1`, the Potency entry is “inactive”.

`Cc1ccc2oc(=O)c3cnn(CC(=O)N4CCN(c5cccc(Cl)c5)CC4)c3c2c1`: the Potency entry was “inactive”.

Regarding `CCCOc1ccc(C(=O)C(CCC(CNCC)C(=O)c2ccc(OCCC)cc2)CNCC)cc1` (stereo not given), the Potency is 13 µM (active).

`CCCCCCn1c(CN2CCCCC2)nc2c1c(=O)n(C)c(=O)n2C`: the Potency entry was “inactive”.

For the compound `CCn1c(=S)[nH]c2cc(S(=O)(=O)N3CCOCC3)ccc21`, the Potency entry is “inactive”.

`C/C(=N\NC(=O)Cc1ccc(Br)cc1)c1cccnc1`: the Potency entry is “inactive”.

For the compound `COc1ccc(-c2csc(NC(=O)CCCc3cccs3)n2)cc1`, the Potency result was “inactive”.

Regarding `N#CCN(C(=O)COC(=O)C1CC2CCCC(C1)C2=O)c1ccccc1` (stereo not given), the Potency entry was “inactive”.

With `CN(CCc1ccccn1)C1CCCN(S(=O)(=O)c2ccccc2Cl)C1` (stereo not given), the Potency result is “inactive”.

Regarding `Cc1cc(=O)[nH]c(SCc2ccc(Cl)cc2)n1`, the Potency result was “inactive”.

Take `Nc1c(-c2ccccc2)nnn1Cc1ccccc1`: the Potency entry was “inactive”.

In the case of `NS(=O)(=O)c1ccc(NC(=O)COC(=O)C2(c3ccc(F)cc3)CCCC2)cc1`, the Potency entry was “inactive”.

As for `Cc1cccc(N2CCN(C(=O)c3cc4c(=O)[nH]c5ccccc5c4n3C)CC2)c1C`, the Potency result is “inactive”.

In the case of `C=C(C)COc1ccc(-c2n[nH]c(C)c2-c2ccccc2)c(O)c1`, the Potency was 1.78 µM (active).

As to `CCOc1ncccc1C(=O)Nc1ccc2c(c1)OCCO2`, the Potency result is “inactive”.

For `CN1CCN(c2ccc(S(=O)(=O)Nc3ccccc3)cc2[N+](=O)[O-])CC1`, the Potency result is “inactive”.

Consider `CCOc1ccc(CNC(=O)CCc2c(C)nn(-c3ccc(N4CCCCC4)nn3)c2C)cc1`, for which the Potency result was “inactive”.

`Cn1c(=O)[nH]c2c(c(C(=O)O)nn2C)c1=O`: the Potency entry was “inactive”.

With `Nc1cccnc1Sc1ccccc1`, the Potency result was “inactive”.

With `COc1cccc(NC(=O)CC2C(=O)NCCN2C(=S)Nc2ccc(F)cc2)c1` (stereo not given), the Potency entry is “inactive”.

For `O=c1oc2ccccc2cc1-c1cn(-c2ccccc2)c(=S)[nH]1`, the Potency was 0.891 µM (active).

For the compound `CC(C)Oc1ccc(NC(=O)c2cc3ccccc3o2)cc1`, the Potency entry was “inactive”.

As for `Nc1ncc(-c2cc3ccccc3oc2=O)s1`, the Potency result is “inactive”.

Regarding `Cc1ccccc1-c1nc2scc(CCNC(=O)C(=O)Nc3ccc(F)cc3F)n2n1`, the Potency entry is “inactive”.

Take `CN(C)S(=O)(=O)c1cccc(NC(=O)COC(=O)/C=C/c2cccs2)c1`: the Potency entry is “inactive”.

Consider `COc1ccc(-c2nc(-c3ccccc3)no2)c(OC)c1`, for which the Potency was 1.64 µM (active).

`Cc1ccc(OCC(=O)N/N=C/c2ccncc2)cc1`: the Potency result is “inactive”.

Regarding `Cc1ccc(NC(=O)N2CCC(c3nc4c(nnn4Cc4c(F)cccc4Cl)c(=O)[nH]3)CC2)cc1`, the Potency entry was “inactive”.

With `Cc1ccc(/C=N/NC(=O)C2=NNC(c3ccccc3)(c3ccccc3)C2)c(O)c1`, the Potency was 14.1 µM (active).

As to `C=CCn1cc(C(=O)NCc2ccc(Cl)cc2)c(=O)c2cc(S(=O)(=O)N(CC)CC)ccc21`, the Potency was 0.398 µM (active).

Regarding `CCOc1ccc(/C=C(/C#N)c2nnc(N3CCOCC3)n2-c2ccccc2)cc1OC`, the Potency result is “inactive”.

For `C=CCN(CC=C)S(=O)(=O)c1ccc(C(=O)Nc2sc3c(c2C(N)=O)CCCCC3)cc1`, the Potency result was “inactive”.

In the case of `CNN/C(N=Cc1ccc([N+](=O)[O-])s1)=N\S(=O)(=O)c1cc(C)c(Cl)cc1SCc1ccccc1`, the Potency result is “inactive”.

As for `CCOC(=O)C1CCN(C(=O)CN2C(=O)NC(C)(c3ccc4cc(OC)ccc4c3)C2=O)CC1` (stereo not given), the Potency result was “inactive”.

Regarding `Cc1ccc(Br)c(NS(=O)(=O)c2cccc(C(=O)N3CCNC(=O)C3)c2)c1`, the Potency result is “inactive”.

`COc1ccc(C(=O)Nc2ccccc2C(=O)N/N=C/c2ccccc2OC)cc1`: the Potency result was “inactive”.

As for `C/C(=N\NC(=S)NCc1ccccc1)c1ccc(Cl)cc1`, the Potency is 5.8 µM (active).

In the case of `CCOC(=O)CCC(NC(=O)c1ccc(CNc2nc3cc(C(F)(F)F)ccc3nc2C(=O)OCC)cc1)C(=O)OCC` (stereo not given), the Potency result was “inactive”.

In the case of `O=C(c1ccc(N2CCOCC2)c([N+](=O)[O-])c1)N1CCN(c2ccccc2F)CC1`, the Potency entry is “inactive”.

Take `Cc1ccc(S(=O)(=O)NCCC(=O)OCC(=O)N(C)c2ccccc2)cc1`: the Potency result is “inactive”.

With `Cc1ccccc1NC(=O)NNC(=O)OC(C)(C)C`, the Potency entry was “inactive”.

As for `O=C(NCc1ccc(Cl)cc1)C(=O)NCC1CCCN1S(=O)(=O)c1cccs1` (stereo not given), the Potency entry is “inactive”.

Consider `O=C(OC12CC3CC(CC(C3)C1)C2)c1ccc(NCc2cc(O)ccc2O)cc1`, for which the Potency is 10 µM (active).

As for `CC(=O)/C(=N\Nc1ccc(Cl)cc1Cl)Sc1cccc2cccnc12`, the Potency was 11.2 µM (active).

In the case of `O=C(COC(=O)C1CCCO1)Nc1nc(-c2ccc(F)cc2)cs1` (stereo not given), the Potency entry was “inactive”.

For the compound `CCCCOc1ccc(N(CC(=O)NCC2CCCO2)C(=O)CCC(=O)Nc2cc(C)ccn2)cc1` (stereo not given), the Potency is 23.1 µM (active).

With `O=C(NNc1nc(N2CCCC2)nc(N2CCCC2)n1)c1ccccc1`, the Potency result was “inactive”.

Regarding `C/C(=N\NC(=O)COc1ccc(C)cc1[N+](=O)[O-])c1ccc2c(c1)OCCO2`, the Potency entry is “inactive”.

For `NS(=O)(=O)c1ccc(CCNc2nc(C(F)(F)F)nc3ccccc23)cc1`, the Potency result was “inactive”.

With `Cc1ccc(OCC(=O)N/N=C\c2ccco2)c(C)c1`, the Potency result is “inactive”.

As for `Cc1cc(NC(=O)CCC(=O)N(CC(=O)NCC2CCCO2)c2ccccc2)no1` (stereo not given), the Potency result is “inactive”.

Turning to `Cc1cc(=O)[nH]c(N/N=C/c2c(C)nn(-c3ccccc3Cl)c2Cl)n1`, the Potency is 11.2 µM (active).

Take `COc1c(Cl)cc(Cl)cc1C(=O)Nc1cccc2cccnc12`: the Potency result is “inactive”.

Consider `Cc1ccccc1NC(=O)Cn1cc(C(=O)C2CC2)c2ccccc21`, for which the Potency entry was “inactive”.

As to `O=c1c2c(nc3nc[nH]n13)CCC2`, the Potency result was “inactive”.

With `Cc1ccc(S(=O)(=O)NC(=O)Nc2nc(-c3ccc(F)c(F)c3)cs2)cc1`, the Potency entry is “inactive”.

Consider `Cn1nnnc1SCC(=O)N1CCN(C(c2ccccc2)c2ccccc2)CC1`, for which the Potency result is “inactive”.

For `COc1ccc(NS(=O)(=O)c2ccc(N3CCOCC3)c(NC(=O)/C=C/C(=O)O)c2)cc1`, the Potency entry was “inactive”.

As to `CCOC(=O)c1c(NC(=O)c2ccc(S(=O)(=O)N(CC)CC)cc2)sc2c1CCCCC2`, the Potency entry was “inactive”.

On to `COc1cccc2sc(NNC(=O)c3nc4ccccc4s3)nc12`, for which the Potency result is “inactive”.

On to `CSc1ncccc1C(=O)NCC(c1ccco1)N1CCCCC1` (stereo not given), for which the Potency result was “inactive”.

As for `OC(CN=c1sc2ccccc2n1CC(O)COc1ccccc1)COc1ccccc1` (stereo not given), the Potency was 20.6 µM (active).

For `O=C(NC(=S)Nc1ccc(Br)cc1F)C1CCCCC1`, the Potency entry is “inactive”.

Take `COc1cc(NC(=O)c2ccc(-c3csc(C)n3)cc2)c(OC)cc1Cl`: the Potency entry was “inactive”.

Take `O=C(c1cc(C(=O)N2CCN(c3ccc(F)cc3)CC2)cc([N+](=O)[O-])c1)N1CCN(c2ccc(F)cc2)CC1`: the Potency entry is “inactive”.

As to `CCCCN1Cc2c(nc3cc(-c4ccccc4)[nH]n3c2=O)C1=O`, the Potency entry was “inactive”.

For the compound `Cc1c(C(=O)Nc2cccc(S(=O)(=O)N3CCOCC3)c2)oc2ccccc12`, the Potency result is “inactive”.

`O=C(Nc1cccc(F)c1)NC1CCCCCCC1`: the Potency is 12.6 µM (active).

In the case of `COc1ccc(CNC(=O)/C(C#N)=C/c2cccc(OC)c2OC)cc1`, the Potency is 3.55 µM (active).

Consider `CC(C)(C)c1ccc(Oc2ccc(N)cc2)cc1`, for which the Potency was 0.651 µM (active).

As to `Cc1ccc(S(=O)(=O)n2oc(=O)c(C3CCCCC3)c2N)cc1`, the Potency result is “inactive”.

On to `CS(=O)(=O)Nc1ccc(C2=NN(S(C)(=O)=O)C(c3cccs3)C2)cc1` (stereo not given), for which the Potency entry is “inactive”.

As for `COc1cc2c(cc1OC)CN(C(=O)c1cc(S(=O)(=O)N3CCCCC3)ccc1Cl)CC2`, the Potency result was “inactive”.

For the compound `O=C(Nc1ccccc1F)c1cc(S(=O)(=O)N2CCCCC2)cs1`, the Potency was 20.6 µM (active).

Take `CC(C)[C@H]1COCCS(=O)(=O)N1Cc1ccccc1-c1cccc2c1sc1ccccc12`: the Potency entry was “inactive”.

On to `COc1cc(C(=O)CCc2ccc3c(c2)OCO3)cc(OC)c1OC`, for which the Potency result was “inactive”.

As to `CCC(=O)OCCNc1nc(-c2ccccc2)nc2ccccc12`, the Potency result is “inactive”.

Consider `Fc1ccc2[nH]c3c(N4CCN(Cc5ccc6c(c5)OCO6)CC4)ncnc3c2c1`, for which the Potency is 15.8 µM (active).

On to `COC(=O)C=C[C@H]1c2ccccc2[C@@H](OC)[C@@H]1C`, for which the Potency result was “inactive”.

As to `O=C(COC(=O)c1cnccn1)Nc1ccc(Cl)cc1C(F)(F)F`, the Potency entry was “inactive”.

Turning to `Cc1c(C)n(Cc2ccc(Cl)cc2)c2ccc(C(=O)NCCc3ccc(S(N)(=O)=O)cc3)cc12`, the Potency entry was “inactive”.

Consider `Cc1ccc(S(=O)(=O)N2CCC(C(=O)N3CCCCCCC3)CC2)cc1`, for which the Potency entry is “inactive”.

For `COc1cccc(N(CC(=O)N2CCc3ccccc3C2)S(C)(=O)=O)c1`, the Potency result is “inactive”.

Consider `N#Cc1c(N)n(CCOC(=O)c2ccc(Cl)cc2)c2nc3ccccc3nc12`, for which the Potency result was “inactive”.

Take `CCOC(=O)N1CCN(C(=O)C2CCCN(c3ncnc4c3sc3cccc(F)c34)C2)CC1` (stereo not given): the Potency entry is “inactive”.

For the compound `CC1(C(=O)N/N=C/c2cc3c(cc2Br)OCO3)CC1(Br)Br` (stereo not given), the Potency entry was “inactive”.

In the case of `CCOc1ccc(-c2nnc(-c3ccco3)o2)cc1`, the Potency was 5.8 µM (active).

Turning to `Cc1ccc(CNC(=O)COc2ccc(S(=O)(=O)NC(C)C)cc2)cc1`, the Potency result was “inactive”.

On to `Cc1c(C(=O)N2CCCc3ccccc32)oc2ccccc12`, for which the Potency result is “inactive”.

For the compound `CCOC(=O)C1CCCN(C(=O)c2sc3nc(C)nc(N4CCOCC4)c3c2C)C1` (stereo not given), the Potency entry was “inactive”.

Consider `CCOc1ccc(CN2CCNC(=O)C2CC(=O)NCCCC2CCCC2)cc1` (stereo not given), for which the Potency result is “inactive”.

As for `COc1ccc(NC(=O)Nc2ccc3nsnc3c2)cc1`, the Potency result is “inactive”.

As for `O=C(O)CCCCc1nc2ccccc2s1`, the Potency result is “inactive”.

Turning to `COCCn1c(SC(C)C(=O)NC2CC2)nnc1-c1cccc(C)c1` (stereo not given), the Potency entry is “inactive”.

Regarding `COc1ccc2nc(Nc3nc(-c4ccncc4)cs3)sc2c1`, the Potency result was “inactive”.

Regarding `COc1ccc(C(=O)NCCc2ccc(S(N)(=O)=O)cc2)cc1OC`, the Potency entry is “inactive”.
